ERG-DNA inh: ERG Ets/DNA interaction inhibition; P11308; fluorescence polarization, His-ERG Ets domain / labelled DNA; Potency, µM (series often up to 76.9 µM), inactives show top-dose FP activity, negative = inhibition, actives largely listed as inhibitors; 370,000 tested, 0.028% active; AID 624246; active means well fitted inhibition curve with a large enough effect in the polarisation, with a control signal flat; inconclusive means small, poorly fitted or top-dose-only effect, or effect the other way, or a change in a side signal; inactive means no such curve, though single readings can be large or run the other way; the % refers to the polarisation;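 further: polarization taken with two DNA probes labelled with fluorescein and Texas red; % of control where 0% means no effect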
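His-tagged ERG Ets domain (1 uM in the protein solution; 300mM KCl, 50mM Tris-HCl, 1mM EDTA, 1mM DTT, pH 7.5) received compound, then a probe mix of 5 nM fluorescein-DNA and 100nM Texas-615-DNA. Fluorescence polarization was read for both dyes.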
BLM helicase inh: blocks DNA unwinding by human BLM helicase; AID 2528; Potency, µM (doses to about 56.1 µM), inactives show at the top dose activity change, negative = inhibition, actives largely listed as inhibitors; 350,000 tested, 0.2% active; recombinant BLM DNA unwinding, fluorescence dequenching;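 further: plate controls were vehicle for no effect and no enzyme for full effect; nearly all actives have a fitted effect of over 35% in size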
KAT2A inh: GCN5L2 (KAT2A) acetyltransferase inhibition; Q92830; GCN5L2 HAT assay, ThioGlo1 CoA-SH fluorescence; Potency, µM (series often up to 58.9 µM), inactives show at the top dose activity change, negative = inhibition, hits mostly inhibitors; 390,000 tested, 0.21% active; AID 504327; further: on the % scale 0 is the no-effect control and ±100 the full control effect
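Preincubate 20nM GCN5L2 with compound 15 min, RT → add 50uM ThioGlo1 + 75uM H3(1-25) + 70uM acetyl-CoA → read fluorescence 0 and 20 min. Primary qHTS; fluorescent artifacts likely.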
WRN helicase inh: WRN helicase (human) inhibition | WRN helicase unwinding, fluorescent forked duplex, kinetic | Q14191 | Potency, µM (doses to about 114 µM), without a hit: at the top dose activity change, negative = inhibition, hits mostly inhibitors | 360,000 tested, 0.46% active; further: on the % scale 0 is the no-effect control and ±100 the full control effect; nearly all actives have a fitted effect of over 55% in size
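Enzyme (20 nM final) and test compound sit together 15 min at room temperature before substrate addition. Substrate is a single-forked duplex oligonucleotide (100 nM) labelled with fluorophore and quencher, with 2 mM ATP; helicase unwinding raises red fluorescence, read kinetically.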
RECQ1 helicase: inhibitors of human RECQ1 DNA helicase; P46063; RECQ1 DNA unwinding, red fluorescence kinetic read; Potency, µM (doses to about 57.3 µM), without a hit: at the highest dose activity, negative = inhibition, usual class: inhibitors; 240,000 tested, 0.54% active; AID 2549;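 further: plate controls were vehicle for no effect and no enzyme for full effect; nearly all actives have a fitted effect of over 30% in size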
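50 nM RECQ1T1 preincubated 15 min with compound in Tris pH 8.0 buffer with MgCl2, DTT, Tween-20 and 2.5 ug/ml poly(dI-dC); started with 200 nM TAMRA/BHQ-2 forked duplex and 2 mM ATP. Unwinding read as fluorescence (525/598 nm), two reads 2 h apart.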
APE1 inh-1: APE1 (human) endonuclease inhibition; Potency, µM (highest dose often 65.8 µM), without a hit: at the highest dose activity change, negative = inhibition, most hits filed as inhibitors; 350,000 tested, 0.35% active; P27695; recombinant APE1, TAMRA/BHQ-2 abasic DNA cleavage fluorescence;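 further: plate controls were vehicle for no effect and reference inhibitor for full effect; nearly all actives have a fitted effect of over 55% in size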
Target sequence (P27695 whole entry, looked up): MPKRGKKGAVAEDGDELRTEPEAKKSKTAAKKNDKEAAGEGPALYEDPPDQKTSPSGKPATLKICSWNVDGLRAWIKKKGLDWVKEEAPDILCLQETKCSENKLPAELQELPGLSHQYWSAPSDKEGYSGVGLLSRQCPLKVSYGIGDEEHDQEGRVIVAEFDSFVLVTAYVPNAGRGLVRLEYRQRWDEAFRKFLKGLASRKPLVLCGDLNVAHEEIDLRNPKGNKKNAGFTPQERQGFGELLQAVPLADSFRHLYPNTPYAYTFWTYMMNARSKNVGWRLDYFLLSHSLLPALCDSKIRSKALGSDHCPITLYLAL
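Endonuclease cleavage of a quenched abasic-site DNA duplex (50 nM) by APE1 (0.75 nM) was tracked by TAMRA dequenching. Compounds were preincubated with enzyme 15 min at room temperature; data normalized to buffer-only and DMSO wells plus NSC13755 control.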
DNA dye displace: counter-screen for APE1 inhibitors: DNA dye displacement. shares compounds with APE1 inh-1. DNA fluorescent dye displacement counterscreen, fluorescence. Potency, µM (highest dose often 28.5 µM), inactives show at the highest dose activity change, negative = inhibition, hits mostly inhibitors. 480 tested, 7% active. AID 2564;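 further: loss of thiazole orange fluorescence as the dye is displaced from duplex DNA; 0% = ThO with dsDNA and no compound and -100% = ThO without dsDNA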
Endo IV inh: blocks E. coli endonuclease IV DNA cleavage | 560 tested, 4% active | shares compounds with APE1 inh-1 | E. coli Endo IV, fluorogenic AP-site DNA cleavage | Potency, µM (series often up to 27.1 µM), inactives show top-dose activity change, negative = inhibition, actives largely listed as inhibitors;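 further: plate controls were uninhibited enzyme wells for no effect and no enzyme buffer wells for full effect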
APE1 inh-2: APE1 (human) endonuclease inhibition, confirmation; AID 2572; 750 tested, 44% active; purified APE1, fluorogenic abasic-site DNA cleavage; Potency, µM (series often up to 57.1 µM), for the others: at the highest dose activity change, negative = inhibition, hits mostly inhibitors; shares compounds with APE1 inh-1; further: on the % scale 0 is the no-effect control and ±100 the full control effect; nearly all actives have a fitted effect of over 30% in size
APE1 FP: compounds that displace a DNA probe from human APE1 | Potency, µM (highest dose often 28.5 µM), without a hit: at the top dose activity, negative = inhibition, most hits filed as inhibitors | AID 2573 | 480 tested, 7% active | APE1 binding to TAMRA-labelled double-stranded DNA, fluorescence polarization displacement | shares compounds with APE1 inh-1; further: on the % scale 0 is the no-effect control and ±100 the full control effect
Active calls of the source: *; i = inactive; u = inconclusive; x = no result shown; [ ] = dose if it differs, or a comment. Only some compounds are listed: those with a hit (about 0.88% of all), similar ones and a draw of the others. Unless noted, the call rests on the fitted dose curve; in most records, active means well fitted curve in the direction sought with a large enough effect; inconclusive means small, poorly fitted or top-dose-only effect, or another doubt; inactive means no such curve, though single readings can be large; an effect the other way counts as inactive or inconclusive. Potency means the concentration at half of the fitted maximal effect.

SMILES | ERG-DNA inh | BLM helicase inh | KAT2A inh | WRN helicase inh | RECQ1 helicase | APE1 inh-1 | DNA dye displace | Endo IV inh | APE1 inh-2 | APE1 FP
CCOc1ccccc1N(C)C(=O)c1cc(S(=O)(=O)NCCc2ccc(Cl)cc2)ccc1F | 2% | -9% | -21% | x | x | x | x | x | x | x
CS(=O)(=O)N1Cc2ccccc2CC1C(=O)OCC(=O)Nc1ccc2ccccc2c1 (centres undefined) | 1% | -20% | -25% | -35% | -16% | u | u | u | u | u
COc1ccc(-c2nc3n(n2)C(=O)CC(c2ccco2)S3)cc1 (centres undefined) | 2% | -8% | -11% | -24% | -8% | u | -8% | 5% | u | -17%
COC(=O)[C@@H](NC(=O)N1CCc2nc(-c3ccc(OC)cc3C)c3c(c2C1)CO[C@@H](c1ccccc1)C3)C(C)C | x | -3%[12.4 µM] | x | x | -1%[11.5 µM] | -1%[12.4 µM] | x | x | x | x
O=c1c(O)cc(C2Oc3cc(O)cc(O)c3CC2O)cc2c(C3Oc4cc(O)cc(O)c4CC3O)cc(O)c(O)c12 (centres undefined) | x | 28µM* | 13µM* | x | 3.2µM* | 0.5µM* | x | u | 2.5µM* | x
C/C(N)=C(/C#N)C(=O)CSc1nnnn1-c1ccccc1 | -4% | -12% | -7% | -22% | -15% | u | x | x | x | x
CO[C@@H]1COC(=O)[C@H]2CCCN2C(=O)[C@@H](C)COC(=O)CCC[C@H]1C | x | -1%[12.4 µM] | x | x | 7%[11.5 µM] | u | x | x | x | x
COc1cc([N+](=O)[O-])cc(/C=N/NC(=O)CC#N)c1O | x | -15% | -25% | x | u | u | -7% | 1% | u | u
CCOC(=O)C1=C(C)NC(=O)NC1c1ccco1 (centres undefined) | -1% | -12% | -7% | -35% | -18% | u | 0% | 7% | u | -11%
C/C=C\C=C/C(=O)Nc1cccc(C2=NOC3(C2)C[C@@H](C(N)=O)N(C(=O)/C=C/C=C\C)C3)c1 (some centres undefined) | 0% | 10µM* | -35% | 25µM* | 22µM* | 35µM* | x | x | u | x
O=c1cc(-c2ccc(O)cc2)oc2c(O)c(O)c(O)c(O)c12 | -1% | 10µM* | 0% | 7.1µM* | 13µM* | 4.5µM* | -14% | 6% | 0.5µM* | 12%
Cc1ccc(C(=O)O)cc1-c1ccc(/C=C2/NC(=O)N(c3ccccc3)C2=O)o1 | 3% | 12% | -21% | 40µM* | 18µM* | 11µM* | -9% | 32% | u | -8%
O=C(Nc1ccccc1Br)c1cccc2ccccc12 | 2% | x | x | -20% | x | x | x | x | x | x
O=C(O)c1cccc(NC(=S)NC(NC(=O)c2cccc([N+](=O)[O-])c2)C(Cl)(Cl)Cl)c1 (centres undefined) | -1% | -10% | 23% | u | 0% | u | x | x | u | x
C=CCc1cccc2cc(C(=O)Nc3ccc(S(=O)(=O)Nc4nnc(CC)s4)cc3)c(=O)oc12 | -12% | u | 27% | -32% | -4% | u | x | x | 40µM* | x
CCOc1cc(/C=C2/C(=O)N(c3ccccc3)N=C2C)ccc1OC(=O)c1ccco1 | -1% | -4% | -19% | u | -1% | -9% | x | x | x | x

Screening results deposited in PubChem BioAssay by National Center for Advancing Translational Sciences (NCATS).
